Assay outcomes deposited in PubChem BioAssay by Broad Institute.
Hits are enriched below; roughly 4% of the tested compounds scored in any of these assays.
DENV2 CPE rescue: inhibitors of DENV2 cytopathic effect; DENV2-infected cells, cytopathic effect rescue, plate reader; CPE inhibition, % at 9.99 µM; hit rate 1.7% among 350,000; in the data active = CPE inhibition above about 20%, passing the limit was not always enough; tested in BHK-21 cells;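 note: 0% = median of neutral control wells and 100% = median of positive control wells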
AF4-AF9 inh: MLL-AF4/AF9 protein interaction inhibition; P42568; AlphaScreen, biotin-AF4 peptide binding to FLAG-AF9; inhibition, % at 10 µM; hit rate 0.47% among 350,000; AID 651704;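 active = every replicate reaching a set inhibition limit, whatever the replicate mean, cut at about 25% in these data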;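 note: 0% = plate neutral control median and 100% = total signal loss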
RAD52 anneal inh: inhibitors of human RAD52 DNA annealing; P43351; recombinant RAD52 DNA annealing, FRET fluorescence; inhibition, % at 18.7 µM; hit rate 0.46% among 360,000;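 active = every replicate showing at least 50% inhibition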
Target sequence (P43351 whole entry, looked up): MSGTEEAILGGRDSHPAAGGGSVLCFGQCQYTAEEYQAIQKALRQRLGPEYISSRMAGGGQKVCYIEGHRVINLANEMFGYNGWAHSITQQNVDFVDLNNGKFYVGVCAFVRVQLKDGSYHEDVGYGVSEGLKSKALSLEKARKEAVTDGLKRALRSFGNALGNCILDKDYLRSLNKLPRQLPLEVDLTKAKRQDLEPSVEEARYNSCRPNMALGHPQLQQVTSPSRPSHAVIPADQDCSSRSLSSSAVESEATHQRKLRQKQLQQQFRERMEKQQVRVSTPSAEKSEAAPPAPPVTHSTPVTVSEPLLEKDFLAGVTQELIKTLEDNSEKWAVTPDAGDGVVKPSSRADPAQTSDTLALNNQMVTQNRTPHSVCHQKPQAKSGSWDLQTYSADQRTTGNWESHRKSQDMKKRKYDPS
FGF22 binding: FGF22 (human) thermal shift binding; Q9HCT0; recombinant FGF22 thermal shift, SYPRO orange fluorescence; percent of sucrose octasulfate shift, DMSO zero; activity (Tm shift, normalised), % at 9.99 µM; hit rate 1.5% among 340,000;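 active = mean Tm shift, scaled 0 neutral to 100 positive control, at about 1.3% or above, every replicate too, limit read from the data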
Target sequence (Q9HCT0 whole entry, looked up): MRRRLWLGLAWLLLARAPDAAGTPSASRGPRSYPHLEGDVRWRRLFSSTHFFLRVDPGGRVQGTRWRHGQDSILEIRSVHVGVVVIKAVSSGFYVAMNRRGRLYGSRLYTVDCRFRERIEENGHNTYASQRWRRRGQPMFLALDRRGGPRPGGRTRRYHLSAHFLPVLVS
ERAP1 HTS inh: ERAP1 (human) enzyme inhibition | Q9NZ08 | recombinant ERAP1, Leu-AMC fluorescence, 60 min | inhibition, % at 10.7 µM | hit rate 0.15% among 340,000 | AID 652197;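 active = mean replicate inhibition of at least 30%, or all replicates individually reaching that 30% level; inactive = mean below 30% and not every replicate reaching it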;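 note: 0% = neutral control wells and 100% = L-leucinethiol positive control wells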
* marks the source's active call; other numbers are inactive results; ! = not confirmed by another sample.

For CO[C@H]1CN(C)C(=O)c2ccc(NC(=O)CC(F)(F)F)cc2OC[C@H](C)N(C(C)=O)C[C@@H]1C the results were DENV2 CPE rescue 8, AF4-AF9 inh -2, RAD52 anneal inh -35, FGF22 binding 0 and ERAP1 HTS inh -1.
CC(C)C[C@@H]1COc2cc(NCCO)ccc2S(=O)(=O)N1 was read as DENV2 CPE rescue 59*, AF4-AF9 inh -4, RAD52 anneal inh -7, FGF22 binding 1 and ERAP1 HTS inh 6.
Screening CCOc1ccc2nc(NC(=O)CSc3nc(SC)ns3)sc2c1 returned DENV2 CPE rescue -1, AF4-AF9 inh 6, RAD52 anneal inh -13, FGF22 binding 1.7* and ERAP1 HTS inh 1.
CCCC(=O)Nc1ccc2c(c1)C(=O)N(C)[C@@H]1CC[C@@H](CC(=O)NCCCN(C)C)O[C@H]1CO2 was read as DENV2 CPE rescue 16, AF4-AF9 inh 0, RAD52 anneal inh -5, FGF22 binding 0 and ERAP1 HTS inh 2.
`C[C@@H]1CN([C@H](C)CO)C(=O)c2cc(NC(=O)Nc3ccc(F)cc3)ccc2O[C@@H]1CN(C)Cc1ccc(Oc2ccccc2)cc1` gave DENV2 CPE rescue 3, AF4-AF9 inh 5, RAD52 anneal inh 36, FGF22 binding 0 and ERAP1 HTS inh -1.
COc1ccc(CCNC(=O)CSC2=NS(=O)(=O)c3ccccc3N2)cc1OC was read as DENV2 CPE rescue 82*, AF4-AF9 inh -9, RAD52 anneal inh -1, FGF22 binding 0 and ERAP1 HTS inh -1.
For O=C(NNC(=O)c1cccc2ccccc12)c1cccc(F)c1 the results were DENV2 CPE rescue -7, AF4-AF9 inh -3, RAD52 anneal inh 1, FGF22 binding 43* and ERAP1 HTS inh 1.
C[C@H](CO)N1C[C@H](C)[C@@H](CN(C)C(=O)Nc2ccc(N3CCN(C)CC3)cc2)OCc2cn(nn2)CCCC1=O was read as DENV2 CPE rescue -5, AF4-AF9 inh 10, RAD52 anneal inh 66*!, FGF22 binding 0 and ERAP1 HTS inh 2.
For Cn1c(SCC(=O)N2CCCC2)nc2c(c1=O)SCC2 the results were DENV2 CPE rescue 59*, AF4-AF9 inh -1, RAD52 anneal inh 6, FGF22 binding 0 and ERAP1 HTS inh 0.
For O=C(c1ccncc1)N1CC2(C1)[C@H](c1ccccc1)[C@H](CO)N2C(=O)CC1CC1 the results were DENV2 CPE rescue -1, AF4-AF9 inh 0, RAD52 anneal inh -7 and FGF22 binding 0.
Screening CCCN(C)C[C@H]1Oc2cc(C#CCC3CCCC3)ccc2S(=O)(=O)N([C@H](C)CO)C[C@@H]1C returned DENV2 CPE rescue 7, AF4-AF9 inh 2, RAD52 anneal inh 26, FGF22 binding 0 and ERAP1 HTS inh -1.
Screening Cc1ccc(/C=C/C(=O)O)cc1S(=O)(=O)NCc1ccco1 returned DENV2 CPE rescue 5, AF4-AF9 inh -1, RAD52 anneal inh -13, FGF22 binding 43* and ERAP1 HTS inh -4.
CC=Cc1ccc2n(c1=O)C[C@@H]1[C@@H](CO)[C@H](C(=O)NCc3ccc4c(c3)OCO4)[C@H]2N1C(=O)COC (mixture of isomers) was read as DENV2 CPE rescue 5, AF4-AF9 inh -3, RAD52 anneal inh 1, FGF22 binding 0 and ERAP1 HTS inh 2.
For O=C(c1ccc2c(c1)OCO2)N1CC2(C1)[C@H](c1ccccc1)[C@H](CO)N2C(=O)C1CC1 the results were DENV2 CPE rescue 38*, AF4-AF9 inh -4, RAD52 anneal inh -6 and ERAP1 HTS inh 1.
Screening O=C1O[C@@H](Cc2ccccc2)[C@H]2[C@@H]3C=CCCC=C3CN2C12CCCC2 returned DENV2 CPE rescue 33*, AF4-AF9 inh 0, RAD52 anneal inh -160, FGF22 binding 1 and ERAP1 HTS inh 2.
`C[n+]1cccc(/C=N/NC(=O)CC23CC4CC(CC(C4)C2)C3)c1` gave DENV2 CPE rescue 1, AF4-AF9 inh -1, RAD52 anneal inh -30, FGF22 binding 0 and ERAP1 HTS inh 96*.
CCC(=O)Nc1ccc2c(c1)C(=O)N(C)C[C@@H](OC)[C@H](C)CN(C(=O)c1cnccn1)[C@H](C)CO2 was read as DENV2 CPE rescue 4, AF4-AF9 inh 0, RAD52 anneal inh -6, FGF22 binding 0 and ERAP1 HTS inh 2.
`C[C@H](CO)N1C[C@H](C)[C@@H](CN(C)S(=O)(=O)c2cccs2)OCCCC[C@H](C)Oc2ccc(NC(=O)CCC(F)(F)F)cc2C1=O` gave DENV2 CPE rescue 6, AF4-AF9 inh 0, RAD52 anneal inh -53, FGF22 binding 0 and ERAP1 HTS inh 4.
`CCc1ccc(C(=O)NNC(=O)CCN2CCN(Cc3ccccc3)CC2)cc1` gave DENV2 CPE rescue 2, AF4-AF9 inh -2, RAD52 anneal inh -14, FGF22 binding 0 and ERAP1 HTS inh -2.
Screening OCc1c(Cl)nc2ccccn12 returned DENV2 CPE rescue -11, AF4-AF9 inh -9, RAD52 anneal inh -3, FGF22 binding 43* and ERAP1 HTS inh 1.
`COc1ccc(S(=O)(=O)N(C)C[C@@H]2Oc3ccc(NC(=O)Nc4cccc5ccccc45)cc3CC(=O)N([C@H](C)CO)C[C@@H]2C)cc1` gave DENV2 CPE rescue -5, AF4-AF9 inh 4, RAD52 anneal inh 1, FGF22 binding 0 and ERAP1 HTS inh 1.
For COc1ccc2c3c(n(C)c2c1)[C@@H](CO)N(C(=O)c1ccccn1)CC31CCN(C)CC1 the results were DENV2 CPE rescue 35* and AF4-AF9 inh -5.
CCCC(=O)Nc1ccc2c(c1)OC[C@@H](C)N(CC1CCCC1)C[C@@H](C)[C@@H](OC)CN(C)C2=O was read as DENV2 CPE rescue 10, AF4-AF9 inh -3, RAD52 anneal inh -7, FGF22 binding 0 and ERAP1 HTS inh -2.
CCc1ccc(NS(=O)(=O)c2ccc(C)c(C(=O)N3CCOCC3)c2)cc1 was read as DENV2 CPE rescue -2, AF4-AF9 inh -1, RAD52 anneal inh -14, FGF22 binding 0 and ERAP1 HTS inh 83*.
Screening COc1ccc(S(=O)(=O)Nc2ccc3c(c2)C(=O)N([C@H](C)CO)C[C@H](C)[C@@H](CN(C)S(=O)(=O)c2ccc(C)cc2)OCCCC[C@H](C)O3)cc1 returned AF4-AF9 inh 0, RAD52 anneal inh -10, FGF22 binding 1 and ERAP1 HTS inh -3.
For Cc1noc(C)c1S(=O)(=O)N(C)C[C@@H]1OCCCC[C@H](C)Oc2ccc(NC(=O)NC3CCCCC3)cc2C(=O)N([C@H](C)CO)C[C@@H]1C the results were DENV2 CPE rescue 8, AF4-AF9 inh 2, RAD52 anneal inh -14, FGF22 binding 0 and ERAP1 HTS inh 0.
`COC(=O)c1cc([N+](=O)[O-])c(-n2cncn2)c([N+](=O)[O-])c1` gave DENV2 CPE rescue -1, AF4-AF9 inh -2, RAD52 anneal inh -12, FGF22 binding 43* and ERAP1 HTS inh -2.
C[C@@H]1CN([C@H](C)CO)C(=O)c2cc(N(C)C)ccc2O[C@@H]1CN(C)Cc1ccc(-c2ccccc2)cc1 was read as DENV2 CPE rescue 0, AF4-AF9 inh 47*, RAD52 anneal inh 11, FGF22 binding 0 and ERAP1 HTS inh -1.
O=C(NCCc1ccc(Cl)cc1)c1ccc2nc[nH]c2c1 was read as DENV2 CPE rescue -3, AF4-AF9 inh 0, RAD52 anneal inh -32, FGF22 binding 43* and ERAP1 HTS inh 6.
`O=C(Nc1cccc(F)c1)N[C@@H]1CC[C@H](CCNS(=O)(=O)c2cccc(Cl)c2)O[C@H]1CO` gave DENV2 CPE rescue 3, AF4-AF9 inh 1, RAD52 anneal inh -11, FGF22 binding 0 and ERAP1 HTS inh 10.
